The text below walks through data of PubChem BioAssay AID624330 (Southern Research Specialized Biocontainment Screening …, 2012).

As usually defined, the inhibition is the drop in the measured response relative to a control, in per cent.

The whole screen tested about 340,000 compounds, of which about 2,100 (0.62%) were called active.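 The calls were made as follows: active = first-screen hits whose inhibition reached a set limit at any dose in the follow-up dose series; inconclusive = inhibition above the set first-screen limit but never retested; inactive = the rest.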 Only a sample is shown. Entries with a potency or affinity are not part of this list.

Chain of Rac GTPase-activating protein 1 (Homo sapiens) (Q9H0H5 whole entry, looked up): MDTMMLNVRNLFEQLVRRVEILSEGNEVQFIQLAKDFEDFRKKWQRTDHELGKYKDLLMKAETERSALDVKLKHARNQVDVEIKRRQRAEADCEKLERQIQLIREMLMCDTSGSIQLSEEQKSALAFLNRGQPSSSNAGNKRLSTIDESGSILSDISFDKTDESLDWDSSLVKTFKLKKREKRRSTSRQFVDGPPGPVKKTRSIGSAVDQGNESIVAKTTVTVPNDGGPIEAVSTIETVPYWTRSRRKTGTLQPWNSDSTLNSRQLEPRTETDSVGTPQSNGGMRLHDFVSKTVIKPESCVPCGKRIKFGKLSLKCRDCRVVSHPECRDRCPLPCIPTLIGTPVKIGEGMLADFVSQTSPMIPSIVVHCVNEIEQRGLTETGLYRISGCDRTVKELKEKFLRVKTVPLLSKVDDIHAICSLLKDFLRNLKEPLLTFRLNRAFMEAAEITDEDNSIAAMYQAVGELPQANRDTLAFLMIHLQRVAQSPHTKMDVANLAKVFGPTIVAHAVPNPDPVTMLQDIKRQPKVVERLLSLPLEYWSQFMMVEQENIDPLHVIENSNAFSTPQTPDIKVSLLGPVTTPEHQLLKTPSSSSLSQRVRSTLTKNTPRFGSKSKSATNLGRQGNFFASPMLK

The assay concerns the target Rac GTPase-activating protein 1 (Homo sapiens) (UniProt Q9H0H5). Description: blockers of MgcRacGAP-driven Rac1 GTP hydrolysis – biochemical, ADP Hunter fluorescence, primary and confirmatory, confirmation (AID 624330).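 Also: fluorescence reports GDP produced by GAP-driven GTP hydrolysis.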 The conditions noted are these: MgcRacGAP-stimulated Rac1 GTP hydrolysis, at 30 µM, hits give high values, GST-tagged Rac1 F28L mutant substrate.
In the case of `COc1ccccc1NC(=O)/C(C#N)=C/c1cccnc1`, the inhibition is 4.24% (inactive).

As for `Cc1ccccc1NC(=O)/C(C#N)=C\c1cccnc1`, the inhibition is 16.7% (inactive).

For `CCCOc1ncnc2c1[nH]c1ccc(OC)cc12`, the inhibition is 5.1% (inactive).

Take `Cc1cc(O)ccc1NC(=S)NC(=O)c1cncc(Br)c1`: the inhibition was 11% (inactive).

For `CC(C)CCNC(=O)c1cccc(C(=O)NCCC(C)C)c1`, the inhibition was 9.34% (inactive).

As for `COc1cc(/C=N/N=C(\N)c2nonc2N)cc(OC)c1O`, the inhibition was 19.5% (inactive).

For `C(=N\N=C\c1ccccc1)/c1ccccc1`, the inhibition is 5.71% (inactive).

For the compound `COc1ccc(/C=N/N=C(\N)c2nonc2N)cc1OC`, the inhibition is 0.88% (inactive).

Consider `Cc1ccc(/C=N/N=C/c2ccc(C)cc2)cc1`, for which the inhibition was 4.21% (inactive).

Take `COc1ccc(/C=N/N=C(\N)c2nonc2N)cc1`: the inhibition was 6.95% (inactive).

Take `N/C(=N\N=C\c1cccc(O)c1)c1nonc1N`: the inhibition was 7.37% (inactive).

Take `COc1ccc(C(=O)NN=C2CCCC2)cc1OC`: the inhibition is -4.29% (inactive).

Turning to `CC(C)NC(=O)N(C)C[C@H]1Oc2ccc(NC(=O)Cc3ccccc3)cc2C(=O)N([C@H](C)CO)C[C@@H]1C`, the inhibition is -4.37% (inactive).

Take `O=C(Nc1ccc(Cl)c(Cl)c1)N1N=CCC1c1ccccc1` (stereo unspecified): the inhibition is 0.69% (inactive).

On to `COc1ccc(-c2cc(C(F)F)n3ncc(C(=O)Nc4c(C)n(C)n(-c5ccccc5)c4=O)c3n2)cc1`, for which the inhibition is 5.73% (inactive).

In the case of `COc1ccccc1NS(=O)(=O)c1cc(NC(=S)NCCN2CCOCC2)ccc1N1CCOCC1`, the inhibition was 21.5% (inactive).

`Cc1ccc(S(=O)(=O)N2CCCCC2)cc1NC(=O)C1=NN(c2ccccc2)C(=O)CC1`: the inhibition was 4.16% (inactive).

As for `Fc1ccc(OCc2nc3ccccc3s2)cc1`, the inhibition was 3.88% (inactive).

Consider `c1ccc(OCc2nc3ccccc3s2)cc1`, for which the inhibition was 7.47% (inactive).

Turning to `O=c1oc2ccccc2c(O)c1Sc1c(O)c2ccccc2oc1=O`, the inhibition was 16.1% (inactive).

On to `COc1cc(C(=O)NCCCCc2ccccc2)cc(OC)c1OC`, for which the inhibition was 5.47% (inactive).

`COc1ncnc2c1ncn2CCCNCc1ccccn1`: the inhibition is 12.9% (inactive).

As to `COC(=O)C(NC(C)=O)(Nc1sc2c(c1C(N)=O)CCCC2)C(F)(F)F` (stereo unspecified), the inhibition was 4.3% (inactive).

Regarding `COc1ccc(CNc2ncc(-c3ccccc3)n2C)c2ccccc12`, the inhibition was 23.6% (inactive).

For the compound `COc1ccc(CNc2ncc(-c3cccc([N+](=O)[O-])c3)n2C)c(OC)c1OC`, the inhibition was 28.9% (inactive).

`Cn1c(-c2ccccc2)cnc1NCc1cc(Cl)ccc1O`: the inhibition was 31.7% (inactive).

On to `Cc1ccc(CNc2nc3ccccc3n2C)o1`, for which the inhibition is 8.19% (inactive).

For the compound `COc1ccc(CNc2ncc(-c3ccc(Cl)cc3)n2C)c(OC)c1OC`, the inhibition was 16.9% (inactive).

In the case of `Cn1c(-c2ccc(F)cc2)cnc1NCc1ccc(F)cc1F`, the inhibition was 29.6% (inactive).

For `Cn1c(-c2ccc(F)cc2)cnc1NCc1ccccc1F`, the inhibition is 25.9% (inactive).

For `COc1ccccc1CNc1ncc(-c2ccc(F)cc2)n1C`, the inhibition is 28.3% (inactive).
